Screens (PubChem)
Rows were chosen to be rich in hits. Some 4.8% of all compounds tested hit in one or more screens of this group.
hcDAF12 agonist = activators of H. contortus DAF-12 nuclear receptor; HEK293 hcDAF-12 lit1-tk-luc reporter, luminescence; 0% DMSO, 100% Δ7-dafachronic acid; activation, % at 6.8 µM; 1.4% of 370,000 active;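 active means activation above the mean of all tested compounds plus 3 SD, cut at about 5.5% in these data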
SMARCA2 act = increases SMARCA2 function in MMTV reporter cells. AID 652017. MG213 cells, MMTV-luciferase reporter, dexamethasone, overnight. 1% of 370,000 active. activation, % at 9.1 µM; in the data active means activation above about 7.8%
DAX1 inh-1 = inhibitors of human orphan nuclear receptor DAX1 (NR0B1); P51843; HEK293 Gal4-DAX1 luciferase reporter, luminescence; inhibition, % at 6.75 µM; 0.99% of 340,000 active;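 active means inhibition above the mean over all tested compounds plus 3 SD, cut at about 4.2% in these data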;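 further: inhibition shows as a rise in luminescence from relieved DAX1 repression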
Target sequence (P51843 207-470 limits assumed): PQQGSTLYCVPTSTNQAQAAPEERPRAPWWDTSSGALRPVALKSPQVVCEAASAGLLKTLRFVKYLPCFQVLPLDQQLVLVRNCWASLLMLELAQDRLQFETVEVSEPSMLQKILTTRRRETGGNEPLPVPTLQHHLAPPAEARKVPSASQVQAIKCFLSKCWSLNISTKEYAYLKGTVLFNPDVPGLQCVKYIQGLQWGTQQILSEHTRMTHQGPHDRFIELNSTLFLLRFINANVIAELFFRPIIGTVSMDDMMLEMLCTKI
ssDAF12 agonist = S. stercoralis DAF-12 activation, primary screen; activation, % at 6.8 µM; HEK293 ssDAF-12/GRIP1 lit1-tk-luc reporter, luminescence; % of 3 µM dafachronic acid response; AID 652126; 1% of 370,000 active;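 active means activation above the mean over all tested compounds plus 3 SD, cut at about 0.9% in these data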
DAX1 inh-2 = blocks DAX1 repression of SF-1 activated StAR promoter. inhibition, % at 6.8 µM. HEK293T StAR-luciferase reporter, SF-1/DAX-1 repression relief. 1.1% of 370,000 active. AID 652010;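 active means inhibition above the mean over all tested compounds plus 3 SD, cut at about 3.6% in these data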;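 further: higher inhibition means more luminescence from relief of DAX-1 repression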
hgDAF-12 ag = hgDAF-12 agonism, primary luciferase screen; HEK293 GAL4-hgDAF12 UAS-luciferase reporter, agonist luminescence; normalized to butyrate control; activation, % at 6.8 µM; 1.8% of 370,000 active;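 active means activation above a cutoff set at the mean of all screened compounds plus 3 SD, cut at about 10% in these data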
Of the large screens only hits and unclear results are named; the others gave an inactive call.

Cc1ccc(N(C=NC#N)CC(=O)N2CCN(c3ccccc3)CC2)cc1	none
COc1ccc(N=Nc2ccc(CO)cc2)cc1	hcDAF12 agonist 7.3, ssDAF12 agonist 1.3
COc1ccc(F)c(CN(C)CC2CCCN(CCc3ccc(F)cc3)C2)c1 (configuration not stated)	DAX1 inh-1 4.5
Cc1ccc(C(=O)Nc2ccc3cn[nH]c3c2)cc1S(=O)(=O)N1CCCCC1	hcDAF12 agonist 6.1
COc1ccc(C(=O)CN2C(=O)c3ccccc3C2=O)cc1	ssDAF12 agonist 1.5 (no result: DAX1 inh-1)
CCC1CCCCN1S(=O)(=O)c1ccc(S(=O)(=O)N(Cc2cccs2)C2CC2)cc1 (configuration not stated)	none
CCOC(=O)c1c(C)[nH]c(C(=O)COC(=O)c2ccncc2)c1C	none
CSc1nsc2nc(=O)c(/C=C3\C(C)=Nc4ccccc43)c(N)n12	ssDAF12 agonist 0.9
CC12CCC(C(=O)NCc3ccccc3Cl)(OC1=O)C2(C)C (configuration not stated)	none
COc1ccc(C(=O)CC(=O)c2ccc(OC)cc2)cc1	none
O=C(Oc1cccc2ccccc12)c1ccco1	hcDAF12 agonist 6.0
Cc1ccc(-n2nc3c(=O)n(CC(=O)NCCc4ccco4)nc(C)c3c2C)cc1	none
COc1ccc(-n2nc([N+](=O)[O-])c(=NCc3ccc4c(c3)OCO4)n2O)cc1	none
Nc1c(Br)cc2c([nH]c(=O)c3ccccc32)c1Br	hcDAF12 agonist 6.3, ssDAF12 agonist 2.4
COc1ccc(C(=O)CNc2ccccc2Br)cc1	none
COc1ccccc1N1CCN(C(=O)C(=O)c2cn(CC(=O)N3CCCCCC3)c3ccccc23)CC1	none
COc1ccc(Cc2nc3ccc(C(=O)NCc4cccc(C)n4)cc3o2)cc1OC	none
Cc1ccc(CNC(=O)C(OC(=O)c2cccs2)C(C)C)cc1 (configuration not stated)	DAX1 inh-1 4.6
CSc1ccccc1C(=O)Nc1ccc2c(c1)OCCO2	none
NC(=O)c1ccc(NCCc2cccs2)cc1	none (no result: DAX1 inh-1)
O=C(c1ccc(C(=O)N2CCCc3ccccc32)s1)N1CCCc2ccccc21	none
CC(=O)c1ccc(NC(=O)C[n+]2ccccc2)cc1	none
CC1CCCCC1=NNC(=O)c1ccccc1 (configuration not stated)	DAX1 inh-1 5.9, DAX1 inh-2 4.1
Cc1nn(CC(=O)NNC(=S)NCC2CCCO2)c(C)c1Br (configuration not stated)	none
CC(C)(CCl)C(=O)Nc1ccc(C(F)(F)F)cc1	ssDAF12 agonist 1.1
O=C1C2CC=CCC2C(=O)N1c1ccc(NCCc2cccc(F)c2)c([N+](=O)[O-])c1 (configuration not stated)	none
Cc1cc2nc3c(c(C(F)(F)F)n2n1)CCCC3	DAX1 inh-1 6.3
CCOC1=C2[C@@H](CN(S(=O)(=O)c3ccc(C)cc3)[C@H]2c2ccccc2Cl)[C@H]2C(=O)N(C)C(=O)[C@H]2C1	none (no result: DAX1 inh-1)
O=c1[nH]c(-c2ccccn2)nc2ccccc12	none
O=C(Nc1nc2ccc([N+](=O)[O-])cc2s1)C1CCCO1 (configuration not stated)	DAX1 inh-1 5.4
Cc1cccc(NC(=O)c2cccc([N+](=O)[O-])c2O)c1C	DAX1 inh-2 4.1, hgDAF-12 ag 13
O=C(NC1CCCCC1)N1CCN(Cc2nc3ccccc3c(=O)[nH]2)CC1	none
O=[N+]([O-])c1ccc(Nc2nc(N3CCOCC3)nc(N3CCOCC3)n2)cc1	ssDAF12 agonist 1.1
CN(C)c1ccc(/C=C/C(=O)c2c(O)c3ccccc3oc2=O)cc1	none
COC(=O)C1C(c2ccccc2)NC(=O)NC1(O)C(F)(F)Cl (configuration not stated)	DAX1 inh-1 4.7
Cc1cc2sc3ccccc3c(=O)c2c(C)c1O	ssDAF12 agonist 1.1
O=C(CN1CCC(NC(=O)C2CC2)CC1)Nc1cccc(F)c1	ssDAF12 agonist 0.9
CCOc1ccc2nc(NC(=O)CSc3nc(SC)ns3)sc2c1	hcDAF12 agonist 6.1
O=C(Cn1cncn1)c1ccccc1	DAX1 inh-1 5.7
O=C(CC1Oc2ccccc2NC1=O)NCc1ccc(Cl)cc1 (configuration not stated)	DAX1 inh-1 4.4
COc1cc(/C=C2\SC(=S)N(CC(=O)O)C2=O)ccc1OC(=O)c1ccco1	none
Cc1cccc(C(=O)NC2CCCCCCC2)c1	hgDAF-12 ag 11
N#CCc1cc2ccc3cccc4ccc(c1)c2c34	DAX1 inh-1 7.0
COc1ccc(NC(=O)C(=O)NCCO)cc1Cl	none
Cc1cc(C)cc(NC(=O)CSc2nnc(C3CC3)n2CC2CCCO2)c1 (configuration not stated)	none
COc1ccc(C2N3CC4(C)CN2CC(C)(C3)C4=O)cc1OC (configuration not stated)	DAX1 inh-1 5.2
COc1ccc(-n2cc(CNCCCn3ccnc3)c(-c3cccc(F)c3)n2)cc1	DAX1 inh-1 5.4
Cc1cc(C)cc(OCC(=O)NNC(=O)c2ccccn2)c1	none
CN(C)c1ccc(/C=C2/NC(=O)NC2=O)cc1	hgDAF-12 ag 11
Cc1ccc(S(=O)(=O)NCC(=O)Nc2cccc([N+](=O)[O-])c2)cc1	ssDAF12 agonist 1.7
CC(=O)c1ccc(NC(=O)c2cc(C)nc3ccccc23)cc1	DAX1 inh-1 4.4
O=C1CCN(Cc2ccccc2)CCN1CCSc1ccccc1	none
COc1ccc(NC(=O)C2c3ccccc3OCC(=O)N2Cc2cccnc2)cc1 (configuration not stated)	none (no result: DAX1 inh-1)
CCOc1ccc(N(CC(=O)Nc2ccccc2Cl)S(C)(=O)=O)cc1	none
COC(=O)CCC(=O)Nc1ccc(NC(=O)CCC(=O)OC)cc1	none
O=C1CCC(=O)N(O)CCCCCNC(=O)CCC(=O)N(O)CCCCNC(=O)CCC(=O)N(O)CCCCCN1	DAX1 inh-1 5.3
CN(C)S(=O)(=O)c1cccc(NC(=O)c2c[nH]c3ccccc23)c1	ssDAF12 agonist 1.3
COc1cc(C)c(NC(c2ccccc2)c2ccccc2)cc1OC	none
Cc1ccc(CNS(=O)(=O)c2ccc(Br)s2)cc1	none
Cc1ccn2c(C(=O)c3ccc(Cl)cc3)cnc2c1	DAX1 inh-2 3.9, hgDAF-12 ag 12.8
Cc1ccnc(NC(=O)c2cc(-c3ccc(Cl)s3)nc3ccccc23)c1	DAX1 inh-1 4.7
CNC(=O)c1cc2cc(OC)ccc2oc1=N	none
CCCN(C(=O)COC(=O)c1nc2nc(C)cc(C)n2n1)C1CCS(=O)(=O)C1 (configuration not stated)	none
CC(=O)c1ccc(NC(=O)C2Cc3ccccc3CN2C(=O)c2ccccc2)cc1 (configuration not stated)	hcDAF12 agonist 6.0
O=C(Nc1ccc(CN2CCOCC2)cc1)c1ccco1	hcDAF12 agonist 5.6
COC(=O)c1ccc(NC(=O)C[n+]2ccccc2)cc1	ssDAF12 agonist 1.8
Cc1nc2ncnn2c(C)c1Cc1cccc(F)c1	none
Cc1cccc(C2CC(c3ccccc3)Nc3ncnn32)c1 (configuration not stated)	DAX1 inh-1 5.6
CC(C)COC(=O)N(C)C[C@@H]1OCc2cn(nn2)CCCC(=O)N([C@@H](C)CO)C[C@H]1C	none
O=C(NCCCc1ccccc1)c1ccccc1	none
